Screening results: PubChem, Broad Institute
A selection follows.
aSyn UTR act: Activators working through SNCA 5'UTR binding (MLPCN) | alpha-synuclein 5'UTR reporter, activators screen | activity score, % (tested at 7.5 µM), hits read low | actives 7.1% (n = 300,000); in the data active = activity score below about -60%
* hit, by the source's call.

SMILES	aSyn UTR act
COc1cc(/C(C)=N/Nc2ccc(C(=O)O)cc2)cc(OC)c1OC	-101.3*
c1ccc(CSc2nnc(-c3ccco3)n2Cc2ccco2)cc1	-106.8*
Cc1cc(C2=NNC(=NC3CC3)SC2)c(C)n1-c1ccccc1	95.2
Cc1ccc(C2=NN(S(C)(=O)=O)C(c3ccc4nccnc4c3)C2)cc1 (configuration not stated)	-127.3*
CN(C)CCCNc1cc(C(C)(C)C)nc2c(-c3ccc(Cl)cc3)cnn12	108.0
CCCc1nc2ccc(NC(C)=O)cc2c(=O)n1Cc1ccc(Cl)cc1	-136.6*
CCOC(=O)c1sc(-c2ccc(F)cc2)cc1N	-142.5*
NC(=O)C1CC(=O)N(c2ccc(OCc3ccc(Cl)cc3)cc2)C1 (configuration not stated)	-146.0*
CCN(CC)c1ccc(/C=N/NC(=S)NCc2ccc(OC)cc2)cc1	-75.8*
O=C1/C(=C/Nc2ccc3c(c2)OCO3)CCc2ccccc21	96.3
CCCCOc1ncnc2c1[nH]c1ccc(F)cc12	-117.6*
CCc1ccc(NC(=S)Nc2cccc3cnccc23)cc1	-87.4*
O=C(N/N=C/c1ccc(-c2ccccc2[N+](=O)[O-])o1)[C@H]1C[C@@H]1c1ccccc1	-79.4*
C=CCNC(=O)C1CC(=O)N(c2ccc(OCC(=O)Nc3ccccc3)cc2)C1 (configuration not stated)	-94.4*
Cn1cc(C(=O)N/N=C/c2c(O)ccc3ccccc23)ccc1=O	96.3
Cc1cc(-c2nnc(SCC(=O)Nc3ccccn3)o2)no1	-71.9*
CC(C)c1ccc(-c2nnn(CCC#N)n2)cc1	-106.5*
CCOC(=O)c1ccc(NC(=S)Nc2ccccn2)cc1	-136.8*
COc1cccc(CSc2nc3ccccc3[nH]2)c1	-144.3*
Cc1cc(C(=O)CSc2n[nH]c(N)n2)c(C)n1-c1ccc(F)cc1	-82.7*
Clc1cccc(Oc2cnc3ccccc3n2)c1	-65.6*
CCOCCCNC(=O)c1cc2c(=O)n(CC)c3ccccc3c2s1	-79.9*
Cc1ccc(N(CC(=O)Nc2ccc(-c3nc4ccc(C)cc4s3)cc2)S(C)(=O)=O)cc1	-202.9*
COc1ccc(CC(=O)Nc2ccc(-c3cn4ccc(C)cc4n3)cc2)cc1	-110.0*
COc1ccc(NC(=O)Nc2cnccn2)cc1	-80.1*
SMILES	aSyn UTR act
CCOC(=O)C1(Cc2ccccc2Cl)CCN(C(=O)c2cnccn2)CC1	-125.0*
O=[N+]([O-])c1cccc(/C=N/Nc2ccccn2)c1	-229.7*
CC(C)c1ccc2[nH]c(O)c(N=NC(=O)c3ccc(CSc4nncn4C)cc3)c2c1	-71.8*
Cc1ccc2c(CC(=O)Nc3sccc3C(N)=O)coc2c1	-183.1*
Cc1[nH]n(-c2ccccc2)c(=O)c1N=Nc1ccc2c(c1)OCCO2	-220.3*
CC(C)C[C@@H](CSc1ccc(Br)cc1)N1CCN(CC(C)C)CCC1=O	-147.8*
CCCCCCCC(=O)Nc1ccc(C(=O)N/N=C/c2cccc([N+](=O)[O-])c2)cc1	76.2
COc1ccc2c(CC(=O)Nc3nccs3)coc2c1	-101.3*
CC(=O)c1cccc(NC(=O)Nc2ccc3c(c2)CCC3)c1	-91.4*
COc1ccccc1C(=O)N/N=C/c1ccc2c(c1)OCO2	-173.4*
CCNc1nnc(CSc2nc3ccccc3s2)s1	-70.8*
O=Cc1cc2ccccc2nc1SCc1ccc(Cl)cc1	95.2
CC(=O)COc1ccc2c(c1C)O/C(=C\c1ccco1)C2=O	-212.7*
CC(C)(C)c1ccc(C(=O)Nc2cccc(-n3cnnn3)c2)cc1	-84.8*
NC(=S)N/N=C/c1coc2c(ccc3ccccc32)c1=O	-74.2*
O=C(Nc1ccc2c(c1)CCC2)c1ccccc1Br	-128.6*
COC(=O)c1ccc(CN2C(=O)NC3(CCC(C)CC3)C2=O)cc1 (configuration not stated)	-70.0*
NC(=O)c1c(NC(=O)c2ccccc2)sc2c1CCC2	-122.3*
COc1cc2c(cc1NC(=O)Nc1ccccc1)oc1ccccc12	-66.8*
Cc1cc(C(=O)Nc2sc(C)c(-c3ccc(F)cc3)c2C(N)=O)no1	-199.8*
C/C=C/C=C/C(=O)Nc1nccs1	-77.4*
c1ccc(Sc2cccc3ccccc23)c(CNC2=NCCN2)c1	60.7
Cc1cccc(/C(N)=N/OC(=O)c2ccc(Br)o2)c1	-210.1*
CCOc1ccc2cc(C(=O)c3ccccc3)c(=O)oc2c1	-161.3*
COC(=O)c1c(-c2ccc(C)cc2)csc1NC(=O)c1c(-c2ccccc2)noc1C	67.9
COc1cc2sc3ccc(-c4ccc5[nH]ccc5c4)cc3c(=O)c2cc1OC	-238.7*
CCNc1ccccc(-c2ccc3ccccc3n2)c1=O	-186.4*
O=S(=O)(c1ccc(F)cc1)c1snnc1-c1ccccc1	-75.5*
